# This is a sample that favours compounds with a hit; in the whole collection about 28% have one here.
# CYP2C19 inh: blocks human cytochrome P450 2C19; P33261; CYP2C19 Supersomes, luciferin-H EGE luminescence, 30 min; inhibition, % at 5 µM; hit rate 21% among 96,000;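 active = CYP2C19 inhibition above a set limit at 5 µM in the primary screen, cut at about 50% in these data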;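 also: plate controls were negative control wells for no effect and 2.5 mM tranylcypromine positive control for full effect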
# PLK1 PBD inh: Plk1 (human) PBD binding inhibition; P53350; Plk1 PBD phosphopeptide binding, fluorescence polarization; inhibition, %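 (tested at about 20 µM)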; hit rate 0.13% among 97,000; in the data active = inhibition above about 34%, passing the limit was not always enough
# CYP2C19 activ: activators of human cytochrome P450 2C19 | P33261 | recombinant CYP2C19, luciferin-H EGE luminescence; hits give high values; 0 = fully inhibited enzyme, 1 = untreated enzyme | activation factor at 5 µM | 96,000 tested, under 10 active;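 active = activation factor of at least 2 at 5 µM in the primary screen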;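 also: 0 = wells with 2.5 mM tranylcypromine and 1 = vehicle-only wells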
# PLK1 kinase inh: PLK1 (human) kinase inhibition. AID 619. inhibition, % at 10 µM. hit rate 0.53% among 97,000. P53350. recombinant PLK1 kinase, TR-FRET peptide phosphorylation;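 active = inhibition of 50% or more in the single-concentration screen; inactive = inhibition below 50%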;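 also: 0% = DMSO max control and 100% = H-89 dihydrochloride min control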
# CYP2C9 inh: human CYP2C9 inhibition; P11712; CYP2C9 Supersomes, luciferin-H conversion, luminescence; inhibition, % at 5 µM; hit rate 20% among 96,000;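 active = blocking of liver enzyme CYP2C9 beyond about 50% at 5 µM, limit read from the data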
# Target sequence (P11712 whole entry, looked up): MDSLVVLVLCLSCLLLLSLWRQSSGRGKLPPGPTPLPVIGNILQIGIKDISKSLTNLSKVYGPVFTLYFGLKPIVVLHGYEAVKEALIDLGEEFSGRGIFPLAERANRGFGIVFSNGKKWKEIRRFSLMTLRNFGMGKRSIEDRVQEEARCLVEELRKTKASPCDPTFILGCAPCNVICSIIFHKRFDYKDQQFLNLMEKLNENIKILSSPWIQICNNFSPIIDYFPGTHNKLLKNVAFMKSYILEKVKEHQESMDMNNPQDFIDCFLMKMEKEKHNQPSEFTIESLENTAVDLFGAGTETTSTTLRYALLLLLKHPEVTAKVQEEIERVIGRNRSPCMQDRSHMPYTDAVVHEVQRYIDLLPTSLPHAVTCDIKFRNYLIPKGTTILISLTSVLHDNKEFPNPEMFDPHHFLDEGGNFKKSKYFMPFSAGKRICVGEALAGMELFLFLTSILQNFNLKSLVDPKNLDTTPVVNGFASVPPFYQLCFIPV
# CYP2C9 activ: activators of human CYP2C9 | P11712 | recombinant CYP2C9, luciferin-H conversion, luminescence; hits give high values; factor 1 = untreated enzyme, 0 = blocked | activation factor at 5 µM | hit rate 1.4% among 96,000;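 active = activation factor of 2 or more for CYP2C9 at a 5 µM dose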;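 also: 0 = sulfaphenazole-blocked wells and 1 = vehicle-only wells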
# Starred values were filed as active, the others as inactive; . = not tested or not shown.
SMILES,CYP2C19 inh,PLK1 PBD inh,CYP2C19 activ,PLK1 kinase inh,CYP2C9 inh,CYP2C9 activ
COc1ccc(C(c2nnnn2C2CCCC2)N2CCN(c3ccccc3)CC2)cc1 (configuration not stated),.,10,.,-18,.,.
COc1cc(C(=O)OCC(=O)Nc2c(F)c(F)c(F)c(F)c2F)cc(OC)c1OC,78*,2,0.2,-9,35,0.6
CCOC(=O)C(NC(C)=O)C(OC(C)=O)c1cccc(N(CCO)CCO)c1 (configuration not stated),-2,13,1,-6,0,1
O=C(CSc1nnc(Cc2cccs2)n1-c1ccccc1)Nc1ccc2c(c1)OCCO2,85*,-8,0.2,-3,89*,0.1
CCc1cc(-c2[nH]ncc2-c2ccc3c(c2)OCO3)c(O)cc1O,100*,.,0,.,99*,0
CCn1c(=O)n(CC)c2cc(S(=O)(=O)N3CCC(c4ccccc4)CC3)ccc21,33,-23,0.7,4,68*,0.3
COc1ccc2cc(C(c3nnnn3C3CCCC3)N3CCCCCC3)c3nnnn3c2c1 (configuration not stated),.,-15,.,-12,.,.
CC(C)OCCCNC(=O)CN1CCN(Cc2ccccc2Cl)C1=O,9,7,0.9,-34,52*,0.5
COc1ccc(Nc2nc(-c3sc(NC(C)=O)nc3C)cs2)cc1,82*,-17,0.2,1,81*,0.2
Cc1ccc(S(=O)(=O)c2ccc(Cl)cc2)cc1S(=O)(=O)N1CCOCC1,79*,.,0.2,.,69*,0.3
CC1(C)CC(=O)C(C=NCCN2CCN(CCc3ccccc3)CC2)=C(O)C1,.,16,.,-17,.,.
Cc1c(NC(=O)N2CCCCCC2)c(=O)n(-c2ccccc2)n1C,-3,-1,1,-4,-15,1.1
CC(=O)c1ccc(N2CCN(C(=O)CCS(=O)(=O)c3ccc(C)cc3)CC2)cc1,21,.,0.8,.,-7,1.1
O=C(CSc1nnnn1-c1ccc2c(c1)OCCO2)c1cccc2c1OCCO2,71*,-23,0.3,-8,29,0.7
CCc1nc2oc3cc(OC)ccc3c(=O)c2c(=O)n1Cc1ccccc1,53*,18,0.5,2,49,0.5
CCCC(=O)Nc1ccc(S(=O)(=O)N2CCOCC2)cc1,.,11,.,-11,.,.
Cc1cc(C)c(-c2cc(C(F)(F)F)no2)c(=O)[nH]1,.,8,.,-1,.,.
CCOC(=O)C(C)S(=O)(=O)c1ccc(C(F)(F)F)cn1 (configuration not stated),54*,-27,0.5,-9,1,1
O=C(CSc1nnc(-c2ccccc2Cl)o1)N1CCCCC1,18,.,0.8,.,-18,1.2
CCNS(=O)(=O)c1ccc(OCCNS(C)(=O)=O)cc1,-17,-1,1.2,-14,-2,1
CC(C)(C)NC(=O)Cn1c(SCC(N)=O)nc2ccccc21,-18,18,1.2,-7,-16,1.2
CC1CCN(c2cc(N)c(Cl)cc2[N+](=O)[O-])CC1,26,3,0.7,-9,34,0.7
Cn1c(=O)n(CCCOc2ccc(Br)cc2)c2ccccc21,70*,-7,0.3,-9,8,0.9
CCOc1cc(NC(=O)c2cnccn2)c(OCC)cc1NC(=O)c1ccc(OC)cc1,22,.,0.8,.,14,0.9
Clc1cccc(CON/C=N/c2ncnc3sccc23)c1,80*,-34,0.2,2,50*,0.5
SMILES,CYP2C19 inh,PLK1 PBD inh,CYP2C19 activ,PLK1 kinase inh,CYP2C9 inh,CYP2C9 activ
COc1ccc2nc(NC(=O)CSc3nc4ccccc4o3)sc2c1,62*,3,0.4,-7,33,0.7
COc1ccc(C(=O)c2ccc(OC)c(OC)c2)cc1OC,48,-4,0.5,1,34,0.7
CC12C=CC3(CN(Cc4ccccc4)C(=O)C3C1C(=O)NCc1ccco1)O2 (configuration not stated),-2,-6,1,-2,2,1
COc1cccc(N2CCN(Cc3cccnc3)CC2)c1,67*,.,0.3,.,-13,1.1
CC1c2[nH]c3ccccc3c2CCN1S(C)(=O)=O (configuration not stated),98*,1,0,45,3,1
CCc1ccc(NSc2ccccc2[N+](=O)[O-])cc1,65*,-27,0.3,5,35,0.7
O=C(NCc1ccccc1)c1ccc(CN(c2ccccn2)S(=O)(=O)c2ccccc2)cc1,1,-6,1,-10,40,0.6
COc1ccccc1NS(=O)(=O)CC12CCC(CC1=O)C2(C)C (configuration not stated),77*,-6,0.2,-14,-87,1.9
Nc1cc(C(=O)OCC(=O)NCC2CCCO2)ccc1Cl (configuration not stated),56*,-15,0.4,0,22,0.8
C=CCn1c(COc2cccc(C)c2)nnc1SCC(=O)NC(=O)NCc1ccco1,29,5,0.7,-8,-62,1.6
CCN(CC)S(=O)(=O)c1cccc(C(=O)Nc2nc3cc4c(cc3s2)OCCO4)c1,38,.,0.6,.,67*,0.3
Cc1occc1-c1nnc(SCCCC(=O)c2ccc(F)cc2)n1C,72*,.,0.3,.,54*,0.5
Cc1c(-c2nc(N)nc(Nc3ccccc3)n2)oc2ccccc12,23,1,0.8,-12,84*,0.2
COc1cc(-c2noc(-c3ccccc3C(=O)NCc3ccco3)n2)cc(OC)c1OC,11,4,0.9,-8,50*,0.5
O=C(CN1C(=O)C2CC=C(Cl)CC2C1=O)Nc1ccc(C(=O)O)cc1 (configuration not stated),-8,-16,1.1,19,-14,1.1
C(=N\n1cnnc1)/c1ccc2c(c1)OCO2,26,-1,0.7,6,-1,1
O=C(CNS(=O)(=O)c1ccc(F)cc1)Nc1ccc(C(F)(F)F)cc1,65*,2,0.4,-10,55*,0.4
COc1ccc(C2CC(=O)c3c(C)nc(N4CCN(c5ccccc5)CC4)nc3C2)cc1 (configuration not stated),21,-24,0.8,-79,42,0.6
CCN1CCCC1CN(Cc1cc2ccc(C)c(C)c2[nH]c1=O)C(=O)Nc1ccccc1OC (configuration not stated),-3,-10,1,-10,7,0.9
CN(C(=O)C1CCCO1)c1nnc(-c2ccncc2)s1 (configuration not stated),98*,-22,0,-5,14,0.9
COc1cccc(C2(O)CCN(C(=O)Cc3cccnc3)CC2)c1,73*,4,0.3,-2,-4,1
CCN1CCc2c(sc3c2c(NCc2ccco2)nc2nnnn23)C1,42,.,0.6,.,53*,0.5
O=c1cc(O)nc(SCc2ccc(Cl)cc2)[nH]1,6,-16,0.9,-6,19,0.8
Cc1cc(C)cc(N(CC(=O)NC2CCC(C)CC2)S(=O)(=O)c2c(C)noc2C)c1 (configuration not stated),5,.,1,.,12,0.9
CNC(=S)N/N=C/c1c(C)nn(-c2ccccc2)c1Cl,9,-13,0.9,-7,30,0.7

# High-throughput results deposited in PubChem BioAssay by several laboratories.
